Test results from PubChem BioAssay (NCI).
The panel holds about 83,000 compounds, 20% with a hit somewhere; the sample as a whole holds those more often.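 48-hour exposure, single concentration, 96-well plates; percent growth endpoint where 0 means no net growth. Active: below 10.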 Calls of active or inactive are those of the source.

These molecules were tested on 786-0 renal (assay: NCI-60 one-dose screen, 48 h (100 = growth as untreated, 0 = no growth, -100 = all killed)). Conditions: 10 µM unless noted.

SMILES	growth
CCOC(=O)[C@H](CSSc1ncnc2cc[nH]c12)NC(=O)[C@@H](C)c1ccc2cc(OC)ccc2c1	25.5% (inactive)
CC(C)C[C@H](NC(=O)Cn1ccc(NCc2ccccc2)cc1=O)B(O)O	20.6% (inactive)
COc1ccc(C(=O)c2cc(OC)c(OC)c(OC)c2)cc1/C=C/C(=O)c1ccc(O)cc1	26.4% (inactive)
Cc1cccc(NC(=O)c2sc3nc4c(cc3c2N)CCC4)c1C	42.7% (inactive)
COc1cc(-c2cc(/C=C3\CCCCC3=O)[nH]n2)cc(OC)c1OC	98.1% (inactive)
COc1cccc(C2CC(=O)Nc3c2c(C)nn3-c2nc3ccccc3[nH]2)c1OC (stereo not drawn)	91.7% (inactive)
CCNC(=O)C1CCCN1C(=O)C(CCCN=C(N)N)NC(=O)C(CC(C)C)NC(=O)C(CC(C)C)NC(=O)C(Cc1ccc(O)cc1)NC(=O)C(CO)NC(=O)C(Cc1c[nH]c2ccccc12)NC(=O)C(Cc1cnc[nH]1)NC(=O)C1CCC(=O)N1 (stereo not drawn)	104% (inactive)
COc1ccc(-c2nc3sccn3c2-c2ccnc(NCCCNS(=O)(=O)c3ccc(F)cc3)n2)cc1	35.5% (inactive)
CCCCCC(=O)OCc1ccccc1	96.9% (inactive)
CN(C)c1nc(N)c(N=O)c(N)n1	106% (inactive)
COc1ccc(Cn2cc(COc3cc(/C=C/C(=O)c4cc(OC)c(OC)c(OC)c4)ccc3OC)nn2)cc1	81% (inactive)
CCOC(=O)C(Cc1ccccc1)n1c(O)c(C=Nc2ccc(C(=O)OCCN(CC)CC)cc2)sc1=O (stereo not drawn)	90.8% (inactive)
COc1cc(Cn2c(SCC(=O)Nc3ccc(Cl)cc3)nc3ccccc3c2=O)cc(OC)c1OC	-11% (active)
